# Laboratory results taken from PubChem BioAssay AID1851 (National Center for Advancing Translational Sciences (NCATS), 2009).
# Where “and” joins values, the source holds several entries; their conditions need not be identical. Equal values may be shown once. The whole screen tested about 16,000 compounds, of which about 4,000 (25%) were called active. Inconclusive results (about 26%) are left out. The call rests on the fitted dose curve; in most records, active means well fitted curve in the direction sought with a large enough effect; inconclusive means small, poorly fitted or top-dose-only effect, or effect the other way; inactive means no such curve, though single readings can be large or run the other way. A selection follows. Where a structure was tested more than once in an assay, its records may differ in their call.
# Molecular target: Cytochrome P450 2C9 (Homo sapiens) (UniProt P11712)
# Experiment: Cytochrome panel assay with activity outcomes
# Details: recombinant CYP, pro-luciferin dealkylation, luminescence, p450-cyp2c9; series mostly up to 57.1 µM; activity, negative = inhibition: at the top concentration
# On the % scale 0 is the no-effect control and ±100 the full control effect.
# Cytochrome P450 2C9 (Homo sapiens), sequence (P11712 whole entry, looked up): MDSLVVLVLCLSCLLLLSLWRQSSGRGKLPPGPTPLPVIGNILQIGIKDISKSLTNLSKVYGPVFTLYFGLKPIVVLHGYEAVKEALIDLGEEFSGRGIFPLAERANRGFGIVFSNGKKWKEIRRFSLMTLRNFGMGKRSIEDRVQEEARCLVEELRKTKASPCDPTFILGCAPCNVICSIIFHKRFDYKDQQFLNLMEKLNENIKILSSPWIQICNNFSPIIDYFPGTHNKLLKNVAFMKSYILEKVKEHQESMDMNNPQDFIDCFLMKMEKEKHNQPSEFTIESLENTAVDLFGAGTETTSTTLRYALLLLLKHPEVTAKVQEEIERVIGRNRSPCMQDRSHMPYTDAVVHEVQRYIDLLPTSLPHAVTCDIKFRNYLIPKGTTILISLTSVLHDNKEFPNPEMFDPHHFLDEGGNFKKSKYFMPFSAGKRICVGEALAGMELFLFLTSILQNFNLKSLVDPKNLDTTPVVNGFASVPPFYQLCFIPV
SMILES,AC50,"activity, negative = inhibition"
C#CCCCO/N=C1/C[C@@H](O)[C@@H](O)[C@@H]2[C@@H]3C(=O)N(CCC(=O)OCC)C(=O)[C@H]3CC[C@H]12,,12.8% [at 11.4 µM] (inactive)
CCS(=O)(=O)N1CCC(C(=O)NCc2ccco2)CC1,,-2.6% (inactive)
COc1ccc(O[C@H]2C=C[C@@H](c3ccccc3)O[C@H]2COC(=O)CC/C(C)=N\O[C@@H](C)c2cn([C@H](CO)Cc3ccccc3)nn2)cc1,1.26 µM (active),
Cc1noc(C)c1-c1ccc2ncnc(N(C)C)c2c1,,10.9% [at 2.29 µM] (inactive)
Cc1cccc(NC(=O)CSc2nc(COc3ccccc3)nc3ccccc23)c1C,0.631 µM (active),
COc1ccc(N=C2S/C(=C\c3ccc(C)s3)C(=O)N2CC(C)C)cc1,7.08 µM (active),
O=C(c1sc2ccccc2c1Cl)N(Cc1ccccc1)C1CCS(=O)(=O)C1 (configuration not stated),3.98 µM (active),
C[C@@H]1CCCC(CC(=O)O)(CC(=O)O)C1,,9.77% [at 11.4 µM] (inactive)
CC(=NC1CCCCC1)c1ccccc1O,,-0.794% [at 11.4 µM] (inactive)
CS(=O)(=O)Nc1cccc(-c2ccc3ncnc(Nc4ccccc4)c3c2)c1,,-12.6% [at 2.29 µM] (inactive)
O=C(NC1CCCCC1)C(c1ccccc1)N1CCOCC1 (configuration not stated),,-9.73% (inactive)
COC(=O)c1cc2n(n1)CCN(Cc1ccccc1F)C2=O,10 µM (active),
Cc1cc(NC(=O)C2=C(O)c3ccccc3S(=O)(=O)N2C)no1,,-7.47% [at 25.6 µM] (inactive)
COc1c(O[C@H]2O[C@@H](CO)[C@@H](O)[C@@H](O)[C@@H]2O)cc2c(c1OC)-c1ccc(SC)c(=O)cc1[C@H](NC(C)=O)CC2,,-8.94% [at 25.6 µM] (inactive)
COCc1cc(=O)[nH]c2cc(NC(=O)C(F)(F)F)c(C)cc12,,10.5% (inactive)
c1ccc(-c2ccc(N3CCCC4(CCNCC4)C3)cc2)cc1,25.1 µM (active),
O=C(CN1CCN(Cc2ccccc2)CC1)c1ccc(Br)cc1,,-28.3% (inactive)
COc1ccc(-n2cccc2C=O)cc1OC,,-8.44% (inactive)
O=c1[nH]c2cc(Br)cnc2nc1/C=C(\O)c1ccc(F)cc1,,-13.1% (inactive)
O=C(Nc1nnc(SCc2ccc(Cl)cc2)s1)c1ccco1,0.562 µM (active),
CN(C)C(=O)c1ccc(-c2nc(NCc3ccccc3)c3ccccc3n2)cc1,,-4.46% [at 2.29 µM] (inactive)
COc1ccc(NC(=O)COC(=O)c2c3c(nc4ccccc24)CCCC3)cc1,7.08 µM (active),
COc1ccc(COC(=O)N/N=C2/C[C@@H](O)[C@@H](O)[C@@H]3[C@H]4C(=O)N(c5ccc(F)cc5F)C(=O)[C@@H]4CC[C@H]23)cc1,,-4.97% [at 11.4 µM] (inactive)
CC(C)CN1CC[C@@]2(CCCN(S(=O)(=O)c3ccccc3)C2)C1,,-10% (inactive)
CC(/C=C/c1ccco1)=N/NC(=O)c1ccccc1Cl,,-14.2% (inactive)

SMILES,AC50,"activity, negative = inhibition"
CN1CCN(c2ncc3nc(-c4ccc(Cl)cc4)c(=O)n(Cc4ccc(F)cc4)c3n2)CC1,,-3.9% (inactive)
O=C(c1cc(C(F)(F)F)cc(C(F)(F)F)c1)N1CCC[C@@]2(CCN(Cc3ccccc3)C2)C1,,14.9% (inactive)
Cc1ccc(C(=O)N/C(=C\c2ccc(Br)cc2)c2nc(=S)[nH][nH]2)cc1,8.91 µM (active),
COc1ccc(/C=C2/S/C(=N/N=C3\CC4CCC3(C)C4(C)C)NC2=O)cc1 (configuration not stated),8.91 µM (active),
Cc1ccc(OCC(=O)NNC(=O)CCC(=O)NCc2ccccc2)cc1,,-12% (inactive)
COc1ccc(NC(=O)CCOc2ccccc2)cc1,11.2 µM (active),
COC(=O)CCC(=O)Nc1cccc(C(=O)Nc2cccc(Cl)c2)c1,3.16 µM (active),
COc1cccc(Nc2ncc3ncc(=O)n(C)c3n2)c1,,-22.8% (inactive)
CCCCC(=O)Nc1cc(OCC)c(NC(=O)c2ccccc2[N+](=O)[O-])cc1OCC,,-12.6% (inactive)
Cc1ccc(S(=O)(=O)NC(=O)OC23COCN2COC3)cc1,,-0.0498% [at 11.4 µM] (inactive)
Cc1sc(NC(=O)c2ccco2)c(C(c2ccncc2)N2CCOCC2)c1C (configuration not stated),2.24 µM (active),
COc1ccc(S(=O)(=O)NCc2ccc(C(=O)N3CCN(c4ccccn4)CC3)cc2)cc1,3.98 µM (active),
CCCCNC(=O)C1CCN(Cc2ccccn2)CC1,,-9.44% (inactive)
Clc1ccccc1-c1cc(NCc2ccccc2)ncn1,,4.07% [at 2.29 µM] (inactive)
CC(C)COP(=O)(OCC(C)C)C(O)c1ccccc1F (configuration not stated),,-25% (inactive)
O=C(NC(=S)Nc1nc(-c2ccc(Br)cc2)cs1)c1cccnc1,,-6.99% (inactive)
O=C(c1csnn1)N1CCC2(CC1)CCN(c1ccccc1)CC2,,15.3% (inactive)
FC(F)(F)c1ccccc1-c1cncnc1NCCN1CCOCC1,,-5.4% [at 2.29 µM] (inactive)
CCOC(=O)N1CCN(c2nc(-c3ccco3)cc(C(F)(F)F)n2)CC1,1.12 µM (active),
COc1cc2c3c(c1OC)C1(C=CC(=O)C=C1)CC3N(C(=O)c1ccccc1)CC2 (configuration not stated),3.16 µM (active),
N#Cc1cc2nc(O)c(O)nc2cc1[N+](=O)[O-],,-3.14% (inactive)
COc1ccc(C(=O)N2CCC3(CC2)CN(C(=O)Nc2ccccc2)C3)cc1,,0.0177% (inactive)
COc1ccc2c(c1)-c1ccccc1S(=O)(=O)N2C,14.1 µM (active),
O=S(=O)(c1ccccc1)N1CCC2(CCN(Cc3ccccc3)CC2)CC1,,0.608% (inactive)
CC(C)CC(c1nnnn1C(C)C)N1CCN(c2ccccc2)CC1 (configuration not stated),2 µM (active),

SMILES,AC50,"activity, negative = inhibition"
CC(=O)NCCNc1ncnc2ccc(-c3ccc(C(=O)N(C)C)cc3)cc12,,3.47% [at 2.29 µM] (inactive)
Cc1cc(NC(=O)CSc2nc3ccccc3c(=O)n2CCCC(=O)NCc2ccco2)n[nH]1,4.47 µM (active),
COC(=O)N1CCC2(CC1)CN(C(=O)Nc1cccc(C#N)c1)C2,,-16.4% (inactive)
O=c1c2c(-c3ccc(Cl)cc3)csc2nc2n1CCC2,14.1 µM (active),
CCOC(=O)C1=C(N)n2c(s/c(=C\c3ccco3)c2=O)=C(C(=O)OCC)C1c1ccco1 (configuration not stated),1.26 µM (active),
CCNS(=O)(=O)c1ccc(NC(=O)c2cc(C(F)(F)F)nn2C)cc1,,3.85% (inactive)
O=c1oc2cc(Oc3ccc(C(F)(F)F)cc3[N+](=O)[O-])ccc2c2c1CCCC2,12.6 µM (active),
O=C(Nc1cccc(-c2nc3ncccc3o2)c1)c1sc2cc(Cl)ccc2c1Cl,,-23% (inactive)
O=C(Nc1ccccc1)N1CC2(CCN(C(=O)c3cnccn3)CC2)C1,,9.15% (inactive)
O=C(CCN1CCCCC1)N1CCc2c([nH]c3ccccc23)[C@H]1c1cccnc1,,2.98% [at 11.4 µM] (inactive)
Cc1ccc(-c2c3c(nc4sc(C(N)=O)c(N)c24)CCC3)cc1,8.91 µM (active),
CC(C)C[C@H](NC(=O)[C@@H](O)[C@H](N)Cc1ccccc1)C(=O)O,,19.9% (inactive)
CCn1c(=O)cc(SCC(=O)N2CCN(C(=O)c3ccco3)CC2)c2ccccc21,,2.34% (inactive)
COc1cc2c(CCNC(C)=O)c[nH]c2cc1O,,-7.58% (inactive)
CCOC(=O)N1CCN(C(=O)c2cccn3c(=O)c4cc(Cl)ccc4nc23)CC1,8.91 µM (active),
O=S(=O)(c1ccccc1)N1CCN(c2cc(-c3ccccc3)nc3ncnn23)CC1,12.6 µM (active),
CC(C)SC(=N)N,,-9.07% (inactive)
CCOC(=O)c1oc2ccccc2c1NC(=O)c1ccc(S(=O)(=O)N(C)C)cc1,0.562 µM (active),
Cn1cnnc1SCC(=O)OCN1C(=O)c2ccccc2C1=O,,-14.3% (inactive)
CC(=O)OC[C@@H]1O[C@H](CCO/N=C\[C@@H](C)[C@H](OCc2ccccc2)C(C)C)C=C[C@@H]1OC(C)=O,,-15.4% [at 11.4 µM] (inactive)
Cc1c(C(=O)NCCC2=CCCCC2)cccc1[N+](=O)[O-],,4.59% (inactive)
COc1ccccc1NC(=O)CN1CCN(CC(=O)Nc2ccc(OCc3ccccc3)cc2)CC1,2.24 µM (active),
CCOC(=O)C1CCN(Cc2cnc(Oc3ccc(OC)cc3)s2)CC1,10 µM (active),
C=CCOC(=O)/C(=C\c1cccc2ccccc12)NC(=O)c1ccccc1,1.41 µM (active),
CC(=O)N1CCC2(CCCN(c3ncccn3)C2)CC1,,-3.08% (inactive)

SMILES,AC50,"activity, negative = inhibition"
Cc1c(Br)c([N+](=O)[O-])nn1CC(=O)NCc1ccccn1,,-8.45% (inactive)
O=C(O)[C@H]1CCCN(CCC=C(c2ccccc2)c2ccccc2)C1,inactive and 7.94 µM (active),
COCCn1c(=O)c(-c2ccc(Cl)cc2)nc2cnc(N(C)C)nc21,,-16% (inactive)
c1ccc(Nc2nc(-c3cccnc3)nc3ccccc23)cc1,,-0.938% [at 2.29 µM] (inactive)
Cc1ccc(CSC(N)=Nc2ccccc2)cc1C,,7.44% [at 11.4 µM] (inactive)
CN(C)c1ncc2nc(-c3cccs3)c(=O)n(Cc3cccs3)c2n1,,27.9% (inactive)
Cc1cc(OCC(F)(F)C(F)(F)C(F)(F)C(F)(F)C(F)(F)C(F)F)nc(N)n1,12.6 µM (active),
CSC1=C(C#N)C(c2ccccc2Cl)C2=C(N1)c1ccccc1C2=O (configuration not stated),1 µM (active),
CCOc1ccc(-n2c(SCC(=O)Nc3ccc(OC)cc3OC)nc3c(c2=O)SCC3)cc1,4.47 µM (active),
Cc1ccccc1-c1cncnc1NCc1ccccc1,,-7.47% [at 2.29 µM] (inactive)
COc1cccc(-c2nc(NCCc3c[nH]c4ccc(OC)cc34)c3ccccc3n2)c1,0.794 µM (active),
COc1cccc(-c2cc(NCc3ccccc3)ncn2)c1,,-1.27% [at 2.29 µM] (inactive)
COc1ccccc1CNc1ncnc2ccc(-c3ccccc3CN(C)C)cc12,,-2.92% [at 2.29 µM] (inactive)
CCOc1cccc(OCCCNCCCOC)c1,,-2.75% (inactive)
COc1ccccc1CNc1cc(-c2cccc(C#N)c2)ncn1,,8.28% [at 2.29 µM] (inactive)
CCN1CCc2nc(NC(=O)CC(c3ccccc3)c3ccccc3)sc2C1,14.1 µM (active),
O=C(CCNS(=O)(=O)c1cccs1)N1CCc2ccccc2C1,,-27.1% (inactive)
COc1cc([C@H]2c3cc4c(cc3[C@@H](O)[C@@H]3COC(=O)[C@H]23)OCO4)cc(OC)c1OC,6.31 µM (active),
COCCNC(=O)CSc1nc2ccc(N3CCOCC3)cc2c(=O)n1Cc1ccc(OC)cc1,5.62 µM (active),
Cc1ccccc1-c1cncnc1N1CCN(C)CC1,,18.6% [at 2.29 µM] (inactive)
COc1ccccc1-c1cc(NCc2cccs2)ncn1,,17.3% [at 2.29 µM] (inactive)
O=C(NNc1nc2ccccc2s1)C1CC1,,-21.8% (inactive)
